From PubChem
697 NFkB inh = lowers PMA/ionomycin-induced NF-kB signal in 697 B cells; 697 B-cell NF-kB luciferase reporter, 16 h; inhibition, % at 4 µM; 0.33% of 330,000 active; AID 435022; in the data active = inhibition above about 35%
Mdm2 MdmX PPI = human Mdm2/MdmX binding inhibition; SaOS-2 split-luciferase Mdm2/MdmX complementation, luminescence; inhibition, % at 8 µM; 3% of 330,000 active;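 active = inhibition of at least 50% at 8 µM in the primary screen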
Jurkat NFkB inh = lowers PMA/ionomycin-induced NF-kB signal in Jurkat cells; PMA/ionomycin-induced NF-kB luciferase reporter, luminescence; inhibition, % at 4 µM; 0.53% of 330,000 active; in the data active = inhibition above about 50%
Gli-Sufu block = blocks Gli-Sufu signaling in a luciferase reporter. 0.74% of 340,000 active. Sufu-KO-LIGHT fibroblasts, Gli luciferase reporter luminescence. AID 588413. inhibition, % at 5 µM;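 active = inhibition above about 55%, limit read from the data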
Shn3 inh set2 = reduces Shn3 3'UTR luciferase signal in osteoblasts. inhibition, % at 12.5 µM. 0.52% of 360,000 active. Clone20 osteoblast Shn3 3'UTR firefly luciferase, 24 h;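 active = mean inhibition of at least 75% with every replicate also reaching 75%; inconclusive = mean inhibition at least 75% but some replicate below; inactive = mean inhibition below 75%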
Mdm2 MdmX conf = human Mdm2/MdmX binding inhibition, confirmed; AID 489028; 55% of 10,000 active; shares compounds with Mdm2 MdmX PPI; luminescent assay; inhibition, % at 8 µM; in the data active = inhibition above about 40%
FLuc counter = inhibits full-length luciferase, flagging false Mdm2/MdmX hits; inhibition, % at 8 µM; AID 504607; SaOS-2 full-length luciferase counterscreen, luminescence; shares compounds with Mdm2 MdmX PPI; 77% of 6,200 active;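 active = mean inhibition at 8 µM reaching about 37%, which flags the compound as non-specific, limit read from the data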;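 also: p53-null SaOS-2 cells with luciferase driven by a doxycycline-inducible promoter; compound on cells about two nights before reading with doxycycline added after day one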
Large screens that a line does not name were inactive (follow-up assays come after a bar, where shown). Rows were chosen to be rich in hits. Some 3.8% of all compounds tested hit in one or more screens of this group.

Cc1c(C(=O)NC(=S)N(Cc2ccccc2)c2ccccn2)cccc1[N+](=O)[O-]	none
C/C(=N\NC(=O)CSc1ncccn1)c1ccc2c(c1)OCCO2	none
CCc1nc2ccccc2c(C(=O)OCC(=O)Nc2cccc(S(=O)(=O)N3CCOCC3)c2)c1C	Mdm2 MdmX PPI 66 | Mdm2 MdmX conf 75 | FLuc counter 45
FC(F)Oc1ccc(C2N=C(c3ccccc3)NO2)cc1 (centres undefined)	none
COc1ccc(Nc2cc(Nc3cc(OC)c(OC)c(OC)c3)ncn2)cc1	Mdm2 MdmX PPI 65.4 | Mdm2 MdmX conf inactive
C=CCCC(=O)N1C[C@H]2CCN(C)[C@H]2C[C@H]1c1ccc(Br)cc1	none (no result: 697 NFkB inh, Mdm2 MdmX PPI, Jurkat NFkB inh, Gli-Sufu block)
CCN(CC)CCNC(=O)c1ccc(NC(=O)c2cn(-c3ccccc3)nc2-c2cccs2)cc1	Mdm2 MdmX PPI 98.2 | Mdm2 MdmX conf 63.7 | FLuc counter 52.7
NC(c1csc(Nc2ccc(C(=O)NCCO)cc2)n1)C1CCCCC1 (centres undefined)	none (no result: 697 NFkB inh, Mdm2 MdmX PPI, Jurkat NFkB inh, Gli-Sufu block)
O=C(NCCCN1CCOCC1)c1ccc(-n2nc(C(F)(F)F)cc2-c2cccs2)cc1	Mdm2 MdmX PPI 76.6 | Mdm2 MdmX conf inactive
CCn1c(Oc2ccccc2C)nc2c1c(=O)n(C)c(=O)n2C	Mdm2 MdmX PPI 57 | Mdm2 MdmX conf 42 | FLuc counter 43
O=C(Nc1cccc(Cl)c1)c1ccc(NCCCN2CCOCC2)c([N+](=O)[O-])c1	none
COCCCNc1nc(N)c([N+](=O)[O-])c(NCc2ccccc2)n1	none
COc1ccc(CCC(=O)Nc2cc(S(=O)(=O)N3CCCCC3)ccc2N(C)C)cc1	none
COc1cc(C(=O)O/N=C(\N)c2ccccn2)cc(OC)c1OC	Mdm2 MdmX PPI 67 | Mdm2 MdmX conf inactive
Cc1cc(OCC(=O)OCC(=O)N2CC(C)CC(C)C2)ccc1Cl (centres undefined)	none
Cc1c(C(C)(C)C)s/c(=N/S(=O)(=O)c2ccccc2)n1C	none
O=C1CCNc2ccc(-c3ccccc3)cc21	none
COc1cc(C(=O)Oc2c(CN3CCOCC3)cc(Cl)c3cccnc23)cc(OC)c1OC	Mdm2 MdmX PPI 65.2 | Mdm2 MdmX conf 46.0 | FLuc counter 38.6
COc1ccc(CCNC(=O)c2cc3c(=O)n4ccccc4nc3n(Cc3ccco3)c2=N)cc1OC	Mdm2 MdmX PPI 62 | Mdm2 MdmX conf 41 | FLuc counter inactive
Cc1cc(OC2CCCCC2)nc(NCc2ccccc2)n1	Mdm2 MdmX PPI 50 | Mdm2 MdmX conf inactive
CCN(CC(=O)Nc1sc2c(c1C#N)CCC(C)C2)Cc1nc2ccccc2c(=O)[nH]1 (centres undefined)	none
COC(=O)N1C(=O)[C@@](Cc2ccccc2)(c2ccccc2)N1C(=O)OC	Mdm2 MdmX PPI 61 | Mdm2 MdmX conf 50 | FLuc counter 57
CC1=C(C(=O)N(C(C)C)C(C)C)CC(CC(=O)NCCc2ccccn2)C(=O)N1Cc1ccc(F)cc1 (centres undefined)	none (no result: 697 NFkB inh, Mdm2 MdmX PPI, Jurkat NFkB inh, Gli-Sufu block)
CCOC(=O)c1c(C)[nH]c(C(C)=O)c1C	none
CCCCCC(=O)N1CC2(CC(c3cccc(NC(=O)CC)c3)=NO2)C[C@H]1C(N)=O (some centres undefined)	none
CCOc1c(Br)cc(CNc2ccc(N3CCOCC3)cc2)cc1OC	none
COc1ccc2nc(C)cc(NCc3cccc(C(F)(F)F)c3)c2c1	Mdm2 MdmX PPI 79 | Mdm2 MdmX conf 60 | FLuc counter 108
COc1ccc(OC)c(-c2nn(-c3ccccc3)cc2C(=O)N2CCc3ccccc3C2)c1	none
COc1ccc(C(CNC(=O)c2oc3cc(C)c(C)cc3c2C)N2CCCCC2)cc1 (centres undefined)	Mdm2 MdmX PPI 51 | Mdm2 MdmX conf inactive
COc1cc(NC(=O)c2ccc(C)cc2C)ccc1NC(=O)c1cc2ccccc2o1	Mdm2 MdmX PPI 84 | Mdm2 MdmX conf 62 | FLuc counter 39
CN(C)c1nc(N/N=C\c2ccc(Cl)c([N+](=O)[O-])c2)nc(Nc2ccc(F)cc2)n1	Mdm2 MdmX PPI 72 | Mdm2 MdmX conf inactive
Cc1ccc(C(NC(=O)C2CCCCC2)c2c(O)ccc3ccccc23)cc1 (centres undefined)	Mdm2 MdmX PPI 80 | Mdm2 MdmX conf 61 | FLuc counter 49
CCc1ccc(N=C2N=C(N)c3ccccc32)cc1	Mdm2 MdmX PPI 55 | Mdm2 MdmX conf inactive
O=C(CN1CCCC1)Nc1ccc(F)c(Cl)c1	none
CC[C@]12c3[nH]c4cc(-c5ccco5)ccc4c3CCN1C(=O)[C@@H](CC(=O)NC/C=C(\C)CCC=C(C)C)C[C@@H]2C(=O)N1CCN(C(=O)c2ccco2)CC1	Mdm2 MdmX PPI 56 (no result: Jurkat NFkB inh) | Mdm2 MdmX conf inactive
Cc1cnc(NC(=O)c2nn(C)cc2[N+](=O)[O-])s1	none
O=C(CSc1nc2ccccc2c(=O)n1CC1CCCO1)Nc1ccc(F)cc1 (centres undefined)	none
COc1ccc2c(CC(=O)NNC(=O)c3ccc(O)cc3)coc2c1	none
CCc1ccc2nc(N=C(N)N)nc(C)c2c1	Mdm2 MdmX PPI 59 | Mdm2 MdmX conf 42 | FLuc counter 82
CN(C)CC/C=C1\c2ccccc2Sc2cc(F)c(Cl)cc21	Mdm2 MdmX PPI 65.5 | Mdm2 MdmX conf inactive | FLuc counter 78.1
CCc1c(-c2ccccc2)nc2sc3c(c2c1N)CCCC3	Mdm2 MdmX PPI 72.2 | Mdm2 MdmX conf inactive
O=C(CCl)N1CCN2C(=O)c3ccccc3C12c1ccc(Cl)cc1 (centres undefined)	Mdm2 MdmX PPI 100.1 | Mdm2 MdmX conf 48.2 | FLuc counter inactive
N#C/C(=N\Nc1cccc(Cl)c1)C(=O)c1ccccc1	Mdm2 MdmX PPI 71 | Mdm2 MdmX conf inactive
COc1ccc(N(C(=O)Cc2cccs2)C(C(=O)NC2CCCC2)c2ccncc2)cc1 (centres undefined)	none
CC#CC(=O)N1CCCC(Cc2cccc(OC)c2)(C(=O)OCC)C1 (centres undefined)	none
COc1ccc(C(=O)NCC(=O)Nc2ccc(-c3ccccc3)cc2)cc1	Mdm2 MdmX PPI 51 | Mdm2 MdmX conf 68 | FLuc counter 62
CCOc1ccc(C(=O)Nc2sc3c(c2C(=O)OC)CC(C)(C)NC3(C)C)cc1	Mdm2 MdmX PPI 78 | Mdm2 MdmX conf 48 | FLuc counter 60
COc1ccc(Cc2[nH]n3c(=O)cc(C(C)C)nc3c2-c2ccccc2)cc1	Mdm2 MdmX PPI 62 | Mdm2 MdmX conf 62 | FLuc counter 40
COc1ccc(-c2cnc3c(c2)C(=O)N([C@H](C)CO)C[C@@H](C)[C@@H](CN(C)C(=O)NC2CCCC2)O3)cc1	none (no result: 697 NFkB inh, Mdm2 MdmX PPI, Jurkat NFkB inh, Gli-Sufu block)
CCOC(=O)N1CCN(C(=O)COC(=O)c2cc(C)ccc2C)CC1	none
O=S(=O)(/C=C/c1ccccc1)Oc1ccccc1	Mdm2 MdmX PPI 75.8 | Mdm2 MdmX conf 50.5 | FLuc counter 77.8
C/C(=N\NC(=O)c1nnn(-c2nonc2N)c1-c1cccs1)c1cccc(O)c1	none
COc1cccc(-c2nn(-c3ccc(C)cc3)cc2C(=O)N2CCc3cc(OC)c(OC)cc3C2)c1	Mdm2 MdmX PPI 58 | Mdm2 MdmX conf 67 | FLuc counter 86
Cc1ccc(-c2nn(-c3ccccc3)cc2CSC(=N)N)cc1	Mdm2 MdmX PPI 52.0 | Mdm2 MdmX conf inactive
Cc1sc(N/N=C/c2cccnc2)nc1-c1ccccc1	Mdm2 MdmX PPI 59.2 | Mdm2 MdmX conf 61.6 | FLuc counter 74.2
Cc1ccc(NC(=O)c2cc(S(=O)(=O)N(C)C)ccc2N2CCCC2)cc1F	Mdm2 MdmX PPI 52 | Mdm2 MdmX conf inactive
COc1ccc(F)cc1C1=CC(=O)C[C@H](c2ccc3c(c2)OCO3)C1	none
